Compound activity from PubChem.
Most compounds without a hit are left out; they make up all but 3% or so of the library.
Rv3671c protease: Rv3671c (M. tuberculosis) protease inhibition; P9WHR9; 320,000 tested, 0.048% active; inhibition, % at 5.96 µM;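 note: extracellular domain of Rv3671c used as enzyme; 0% = enzyme with DMSO and 100% = no enzyme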
GDH-TPI counter: GDH-TPI coupled enzyme inhibition counter-screen; AID 588335; 360,000 tested, 1.2% active; GDH-TPI coupled enzyme counterscreen, NADH absorbance; inhibition, % at 4.8 µM; in the data active = inhibition above about 30%;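 note: 0% = DMSO wells and 100% = wells lacking the enzyme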
Mtb FBA inh: inhibits M. tuberculosis FBA enzyme; P9WQA3; purified M. tuberculosis FBA, fluorescence read-out; inhibition, % at 1 µM; 360,000 tested, 2.3% active; AID 588726; in the data active = inhibition above about 27%;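 note: 0% = vehicle and 100% = reference inhibitor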
Target sequence (P9WQA3 whole entry, looked up): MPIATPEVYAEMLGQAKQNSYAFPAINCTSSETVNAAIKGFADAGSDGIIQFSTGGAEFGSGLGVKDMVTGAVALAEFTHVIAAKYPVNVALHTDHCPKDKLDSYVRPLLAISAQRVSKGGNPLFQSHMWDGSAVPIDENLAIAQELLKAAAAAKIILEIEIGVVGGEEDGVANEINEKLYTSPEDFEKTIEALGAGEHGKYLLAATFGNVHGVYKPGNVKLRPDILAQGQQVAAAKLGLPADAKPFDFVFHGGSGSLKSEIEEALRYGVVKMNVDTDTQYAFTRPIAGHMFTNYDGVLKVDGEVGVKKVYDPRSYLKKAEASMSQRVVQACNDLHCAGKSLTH
Mtb BioA inh: inhibitors of Mycobacterium tuberculosis BioA enzyme; purified M. tuberculosis BioA enzyme, plate reader; inhibition, % at 9.99 µM; 360,000 tested, 0.096% active; in the data active = inhibition above about 40%
FadD28 binding: inhibitors of Mycobacterium tuberculosis FadD28 bisubstrate binding; FadD28 bisubstrate probe binding, fluorescence polarization; inhibition, % at 12.5 µM; 360,000 tested, 0.22% active; AID 588549; in the data active = inhibition above about 8.5%, passing the limit was not always enough
Rv3671c cf: confirmation of M. tuberculosis Rv3671c protease inhibitors; shares compounds with Rv3671c protease; inhibition, % at 5.96 µM; 140 tested, 40% active; AID 2761
An asterisk follows results filed as active; i = inactive; . = no result given; + = active, no number. Cut-off read from the data, not from the text of the source, unless noted: active = inhibition above about 38%; inactive = the rest.

SMILES | Rv3671c protease | GDH-TPI counter | Mtb FBA inh | Mtb BioA inh | FadD28 binding | Rv3671c cf
O=C(NNC(=S)Nc1cccc2ccccc12)c1cccc(Br)c1 | 0 | 35* | 9 | 2 | 1 | .
CCOC(=O)C1CCN(S(=O)(=O)c2cccc(-c3cn4cc(C)ccc4n3)c2)CC1 | -5 | 6 | 8 | 0 | -3 | .
COCCn1c(N)c(C(=O)NCC2CCCO2)c2nc3ccccc3nc21 (stereo unspecified) | -191 | 17 | + | 2 | -2 | .
CC(C)CC#Cc1ccc2c(c1)O[C@@H](CN(C)C(=O)c1ccncc1)[C@@H](C)CN([C@@H](C)CO)S2(=O)=O | . | . | . | -1 | . | .
COc1cc(NC(=O)COc2ccccc2[N+](=O)[O-])ccc1NC(=O)c1cccs1 | . | 41* | 0 | -1 | -2 | .
COC(=O)c1sccc1NC(=O)Cc1ccc(OC)cc1 | 2 | 9 | -1 | . | -3 | .
C[C@@H]1CN([C@H](C)CO)C(=O)c2cc(-c3ccc(C(=O)N(C)C)cc3)cnc2O[C@H]1CN(C)C(=O)CN(C)C | . | . | . | 0 | . | .
CC(=O)c1ccc(N2CCN(C(=O)C(=O)c3c(C)[nH]c4ccccc34)CC2)cc1 | -2 | 34* | -4 | 8 | -5 | .
COc1cc(C=NNc2ccc(S(=O)(=O)Nc3ccccc3C(=O)O)cc2[N+](=O)[O-])ccc1O | 47* | 30 | -6 | 10 | 50* | 42*
C[N+](C)(C)CCC(=O)N1C/C(=C/c2ccccc2)C(=O)/C(=C\c2ccccc2)C1 | . | 41* | 0 | . | -2 | .
COc1ccc(S(=O)(=O)N(C)C[C@H]2Oc3ccc(NC(=O)Cc4ccccc4)cc3CC(=O)N([C@H](C)CO)C[C@@H]2C)cc1 | . | . | . | -1 | . | .
CC1CCCCN1CCNC(=O)c1cc2c(-c3ccccc3F)nn(C)c2s1 (stereo unspecified) | 2 | 8 | 22 | 0 | -2 | .
O=C(C[C@@H]1C=C[C@@H](NC(=O)c2ccc(F)cc2)[C@@H](CO)O1)NCCc1ccccc1 | . | . | . | -3 | . | .
Cc1onc(-c2ccccc2)c1-c1nc2ccccc2c(=O)o1 | 49* | 6 | 0 | 1 | -1 | 62*
O=C(Nc1cccnc1)c1ccccc1Oc1ccccc1 | 2 | -1 | 0 | 4 | -1 | .
O=C(O)C1Nc2c(O)cc(Cl)c([N+](=O)[O-])c2C2C=CCC12 (stereo unspecified) | 49* | 10 | -8 | . | 59* | 18
C[n+]1c2ccccc2nc2ccc(NCCO)cc21 | 43* | 11 | 3 | 6 | 44* | 42*
CCN(C[C@@H]1[C@@H](c2ccccc2)[C@@H](CO)N1C(C)=O)C(=O)c1ccccn1 | . | . | . | 1 | . | .
COc1ccc(CCNc2nc(C)c(C(C)=O)s2)cc1OC | 2 | 13 | -2 | 81* | -1 | .
CO[C@H]1CN(C)C(=O)c2cc(NC(=O)Cc3ccccc3)ccc2OC[C@@H](C)N(C(C)=O)C[C@@H]1C | . | . | . | -1 | . | .
Cc1nc(C)c(-c2csc(Nc3ccc(N)cc3)n2)s1 | 9 | 2 | -1 | -1 | -5 | .
CNc1ccc2ncc(-c3cccc(C(=O)N(C)C)c3)n2n1 | . | 17 | 156* | 0 | -5 | .
COCCNC(=O)C[C@@H]1C[C@@H]2c3cc(NC(=O)c4cccnc4)ccc3O[C@@H]2[C@@H](CO)O1 | . | . | . | 26 | . | .
CCCCNC(=O)COC(=O)c1ccc(Cl)c(S(N)(=O)=O)c1 | 43* | 14 | 2 | 1 | 0 | -5
NNC(=O)c1cc2ccccc2cc1O | 37* | 15 | 2 | . | -4 | -5
SMILES | Rv3671c protease | GDH-TPI counter | Mtb FBA inh | Mtb BioA inh | FadD28 binding | Rv3671c cf
O=C(Nc1ccc2c(c1)[C@@H]1C[C@H](CC(=O)N3CCc4ccccc4C3)O[C@@H](CO)[C@@H]1O2)c1ccc2c(c1)OCO2 | . | . | . | 0 | . | .
CC(=O)[C@]1(O)Cc2c(O)c3c(c(O)c2[C@@H](O[C@H]2C[C@H](N)[C@H](O)[C@H](C)O2)C1)C(=O)c1ccccc1C3=O | 69* | . | . | . | . | 81*
COC(=O)c1sc(S(=O)(=O)Nc2c(C)nn(C)c2C)c(C(=O)OC)c1C | . | 8 | -3 | -2 | 1 | .
CC1=C(C#N)C(=O)NC(=O)/C1=C/c1ccc(-c2ccc(S(N)(=O)=O)cc2)o1 | 3 | 30 | 7 | . | 5 | .
CN(c1ccccc1)c1nc(N)c([N+](=O)[O-])c(NCCO)n1 | -3 | 26 | -3 | . | -3 | .
COc1cc(/C=N/NC(=O)Cc2ccccc2)ccc1Oc1ccc([N+](=O)[O-])cc1[N+](=O)[O-] | -15 | 14 | 1 | . | 1 | .
CCC(=O)c1ccc(OC(=O)Cc2ccc(OC)cc2)cc1 | 51* | 10 | 1 | 0 | 0 | 55*
COCCn1c(-c2ccc(C#N)cc2)nc2c1c(=O)[nH]c(=O)n2Cc1ccccc1 | 0 | -5 | + | 2 | -3 | .
COc1ccc(/C=N/Nc2nc3ccccc3c(=O)n2-c2ccccc2)cc1OC | -3 | 60* | -3 | . | -2 | .
O=C(NCc1cccs1)c1cccc(Nc2nc3ccc(Br)cc3[nH]2)c1 | 43* | -8 | 0 | -1 | -18 | 37*
CCN1/C(=C/C=C/c2oc3ccc(-c4ccccc4)cc3[n+]2CC)Oc2ccc(-c3ccccc3)cc21 | 60* | 12 | -19 | -201 | 95* | -16
Cc1cc(=O)oc2c(C)c(OCC(=O)NCCCn3ccnc3)ccc12 | 0 | 12 | 18 | -1 | 0 | .
CO[C@H](CN(C)S(=O)(=O)c1cccc(Cl)c1)[C@H](C)CN([C@@H](C)CO)S(=O)(=O)c1cccc(Cl)c1 | . | . | . | 2 | . | .
C=CCn1c(-c2ccccc2)ccc(C#N)c1=O | -6 | -6 | 1 | 1 | -4 | .
O=C(N/N=C/c1cc([N+](=O)[O-])ccc1O)NC12CC3CC(CC(C3)C1)C2 | 52* | 19 | -3 | . | -1 | 20
COc1ccc(OC)c(NCc2nnc(-c3ccccc3)o2)c1 | . | -13 | -1 | 1 | -2 | .
C=CC(C)(C)c1[nH]cnc1/C=C1\NC(=O)C(C(C)C)NC1=O (stereo unspecified) | 3 | 32* | 5 | -1 | 1 | .
CN1CCN(C(=O)C[C@H]2CC[C@@H]3[C@H](COC[C@H](O)CN3C(=O)c3ccc(F)cc3)O2)CC1 | . | . | . | -3 | . | .
CCN(c1ccccc1)S(=O)(=O)c1ccc(N2CCN(c3ccc(OC)cc3)CC2)nc1 | 102* | 4 | -2 | -2 | -1 | -6
O=C(O)c1ccc(N/N=C/C2=C(N3CCOCC3)C(=C\c3ccccc3)/CC2)cc1 | 4 | 19 | -1 | 9 | 4 | .
COc1ccc2nc3cc(Cl)ccc3c(Nc3cc(C(C)C)c(O)cc3C)c2c1 | 40* | 5 | -4 | . | -2 | 46*
COc1ccc(NC(=O)N[C@H]2CC[C@@H](CCNC(=O)Cc3ccncc3)O[C@H]2CO)cc1 | . | . | . | -1 | . | .
Cc1cc(C)nc(/N=C(\NC(=O)C(C)(C)C)Nc2ccccc2)n1 | 0 | -11 | -1 | 2 | -4 | .
CCOC(=O)c1ccc(NC(=O)c2cn(-c3ccccc3)nc2-c2ccncc2)cc1 | 193* | 10 | 0 | . | -1 | -40
